Results on 14 molecules are retold here after PubChem BioAssay.

Calls of active or inactive are those of the source. Unless noted, no rule for the calls is given here.

Test [1] concerns Wnt5a (protein binding on small-molecule microarray). Nature of the test: small molecules binding Wnt5a protein – biophysical, small-molecule microarray, 635/667 nm fluorescence, primary screen (AID 1142).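 Also: fluorescence read at 667 nm with signal to noise per printed feature.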 Conditions: 635 nm fluorescence, higher = more signal.
Test [2] in a line: ATP-based viability of Huh7 replicon cells – cell-based, CellTiter-Glo luminescence, basal, 48 h, cytotoxicity control for HCV replication inhibitor project, primary screen (AID 1143).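 Also: Huh7 hepatoma cells carrying a hepatitis C replication reporter with no stimulus; test concentration not given here.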 The following applies: higher = more signal, called active from +8 up or from −8 down.
Test [3] can be described thus: Pseudomonas biofilm growth suppression – PAO1 strain, BacTiter-Glo luminescence, LB-PBS, primary screen (AID 1144). Conditions: P. aeruginosa PAO1 biofilm, 12 h, higher = more signal.
Test [4] in a line: basal CRE-LacZ reporter activity in PC12 – cell-based, unstimulated, primary screen (AID 1145). The following applies: no forskolin, luminescence, 4.5 h, higher = more signal, called active from +8 up or from −8 down.
Test [5] is described as follows: forskolin-driven CRE-LacZ activity in PC12 – cell-based, CRE-LacZ reporter, forskolin-stimulated, primary screen (AID 1146).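 Also: PC12 cells with 6xCRE LacZ reporter stimulated by forskolin 10 µM; beta-galactosidase reporter signal reflecting CREB driven transcription.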 Conditions: luminescence, 4.5 h, higher = more signal, called active from +8 up or from −8 down.
The target of test [6] is Streptavidin (Streptomyces avidinii) (UniProt P22629). Nature of the test: compounds binding control protein streptavidin – biophysical, small-molecule microarray, 635/667 nm fluorescence, artefact control for SMM compound annotation, primary screen (AID 1147).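 Also: signal reflects streptavidin binding to arrayed compounds as a control protein.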 The following applies: higher = more signal.
The nature of test [7]: probe aInhba binding on compound microarray – biochemical, small-molecule microarray, 635/667 nm fluorescence, primary screen (AID 1148).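 Also: score merges 667nm spot fluorescence with signal-to-noise for antibody binding to printed compounds.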 The following applies: higher = more signal.
The target of test [8] is Torsin-1A (Homo sapiens) (UniProt O14656). Nature of the test: TOR1A wild-type binding on microarray – cell lysate, small-molecule microarray, lysate, 635/667 nm, primary screen (AID 1149). Conditions: COS7 hTOR1A-WT lysate, 635 nm fluorescence, higher = more signal.
The target is the same in test [9]. In words: torsin A mutant lysate binding on microarrays – cell lysate, small-molecule microarray, COS7 lysate, 635/667 nm fluorescence, primary screen (AID 1150).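 Also: score pools 667 nm emission and signal to noise measuring lysate protein binding.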 Conditions: COS7 hTOR1A mutant lysate, 635 nm fluorescence, higher = more signal.
Test [10] has as its system Sonic hedgehog protein (Shh). In words: Sonic hedgehog microarray binding compounds – biochemical, small-molecule microarray, 635/667 nm fluorescence, primary screen (AID 1151).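 Also: Shh protein binding to compounds spotted on small-molecule microarray slides; score combines spot fluorescence intensity with signal-to-noise across triplicate slides.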 Conditions: 635 nm fluorescence, higher = more signal.

Streptavidin (Streptomyces avidinii), sequence (P22629 whole entry, looked up): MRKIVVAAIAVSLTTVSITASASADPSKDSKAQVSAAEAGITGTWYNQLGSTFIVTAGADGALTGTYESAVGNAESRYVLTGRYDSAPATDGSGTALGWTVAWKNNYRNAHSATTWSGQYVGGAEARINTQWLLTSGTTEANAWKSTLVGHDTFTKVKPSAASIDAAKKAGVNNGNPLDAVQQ
Torsin-1A (Homo sapiens), sequence (O14656 whole entry, looked up): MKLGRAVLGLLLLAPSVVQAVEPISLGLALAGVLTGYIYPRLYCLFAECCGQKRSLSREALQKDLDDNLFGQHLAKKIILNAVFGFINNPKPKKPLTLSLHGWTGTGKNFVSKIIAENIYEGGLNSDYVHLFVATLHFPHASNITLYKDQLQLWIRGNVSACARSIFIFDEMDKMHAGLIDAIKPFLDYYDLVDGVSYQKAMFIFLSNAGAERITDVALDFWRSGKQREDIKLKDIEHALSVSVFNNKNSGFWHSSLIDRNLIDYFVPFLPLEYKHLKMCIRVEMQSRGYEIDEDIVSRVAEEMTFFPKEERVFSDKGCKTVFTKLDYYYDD

On to `CCCC=C(CCC)[C@@H](NS(=O)(=O)c1cccc2cccnc12)c1ccc(-c2ccccc2)cc1`, for which the composite z-score in [1] is 0.702; in test [6] it was 1.42; in test [7], 0.475; in [8], 0.274; in test [9], 0.371; in test [10], 0.632. Besides, the z-score was -1.52 (inactive) in [2], 0.923 (inactive) in test [3], -0.379 (inactive) in test [4] and 0.415 (inactive) in [5].
As for `O=C(CS)NCCCCCCNC(=O)[C@@H]1C[C@@H]2C(=O)NCC(=O)N2[C@@H]1c1ccc(O)cc1`, the composite z-score was -0.101 in [1]; -0.635 in test [6]; -0.293 in test [7]; 0.397 in test [8]; -0.814 in [9]; 0.236 in test [10]. The z-score was -0.534 (inactive) in test [2], -1.26 (inactive) in [3], -0.537 (inactive) in test [4] and -1.57 (inactive) in test [5].
For `COCCOC(=O)N1C(=O)[C@@]2(c3cc(C#CCNC(N)=O)ccc31)[C@H](c1ccc(OCCO)cc1)N1[C@H](c3ccccc3)[C@H](c3ccccc3)OC(=O)[C@H]1[C@@H]2C(N)=O`, the composite z-score in test [1] was 0.428; in test [6], 0.947; in test [7] it was -0.0131; in test [8], 0.304; in [9], 0.406; in [10] it was 1.44. Moreover, the z-score is 0.0121 (inactive) in test [2], 0.529 (inactive) in [3], 0.228 (inactive) in [4] and -0.304 (inactive) in test [5].
As to `CO[C@H]1O[C@H](CO)[C@@H](OC(=O)Nc2ccc(C#N)cc2)[C@@H]2OC(=O)[C@H](Cc3cccc(Br)c3)C/C=C/C[C@@H](Cc3cccc(Br)c3)C(=O)O[C@@H]12`, the composite z-score was 0.563 in test [1]; 0.336 in test [6]; -0.0327 in test [7]; 0.185 in test [8]; -0.163 in [9]; 1.34 in test [10]. For the same molecule, the z-score was -3.82 (inactive) in [2], -1.36 (inactive) in test [3], -0.602 (inactive) in test [4] and -0.404 (inactive) in [5].
Turning to `COc1ccc([Si](C)(C)[C@@H]2[C@@H](CC(=O)N3Cc4ccccc4C[C@H]3CO)O[C@]3(C(=O)N(c4ccccc4)c4ccccc43)[C@H]2C)cc1`, the composite z-score came to 0.6 in test [1]; 0.627 in test [6]; 0.128 in [7]; 1.56 in test [8]; 0.871 in [9]; 1.47 in test [10]. The z-score in [2] was -4.81 (inactive); in [3], -0.751 (inactive); in [4], 2.36 (inactive); in test [5], 0.931 (inactive).
`CN(C)CCCCNC(=O)[C@H]1C[C@H]2C(=O)N[C@@H](CCCC[N+](C)(C)C)C(=O)N2[C@H]1c1ccc(O)cc1`: the composite z-score in [1] was 0.0044; in test [6] it was -0.202; in [7] it was -0.179; in [8] it was 0.278; in test [9], 0.97; in [10] it was 0.719. In addition, the z-score in test [2] is -0.482 (inactive); in test [3], 1.04 (inactive); in test [4], -1.2 (inactive); in test [5] it was -1.14 (inactive).
As for `O=C1C2C=CC(C(O)c3ccc(I)cc3)N(Nc3ccccc3)C2C(=O)N1c1ccccc1` (stereo not given), the composite z-score was 0.478 in test [1]; 1.88 in test [6]; 0.151 in [7]; -0.087 in test [8]; 0.36 in test [9]; 0.0756 in test [10]. In addition, the z-score in test [2] is -0.167 (inactive); in [3], -0.379 (inactive); in [4], -0.522 (inactive); in [5] it was 0.32 (inactive).
For the molecule `NC(=O)[C@H]1[C@@H]2C(=O)O[C@@H](c3ccccc3)[C@@H](c3ccccc3)N2[C@@H](c2ccc(O)cc2)[C@]12C(=O)Nc1ccc(C#CC3=CCCCC3)cc12`, the composite z-score was -0.0856 in test [1]; 0.185 in test [6]; -0.128 in test [7]; 0.509 in [8]; 0.721 in [9]; 1.19 in [10]. Besides, the z-score was -3.73 (inactive) in [2], 0.363 (inactive) in test [3], 0.478 (inactive) in test [4] and 0.731 (inactive) in test [5].
For the molecule `CC(C)C[C@@H]1NC(=O)[C@@]23C(=O)N[C@@H](Cc4ccccc4)C2[C@H](C)[C@@]2(C)O[C@H]2C3/C=C/C/C=C\CNC(=O)[C@@H](C)NC1=O` (stereo not given in full), the composite z-score was -0.336 in test [1]; -0.823 in [6]; -0.348 in test [7]; 0.056 in test [8]; -0.196 in [9]; 1.29 in test [10]. Besides, the z-score in test [2] was -0.611 (inactive); in test [3] it was -0.944 (inactive); in test [4] it was 0.662 (inactive); in [5], -0.268 (inactive).
In the case of `CCCCCCCCCCC(O)C1C=CC2C(=O)N(C)C(=O)C2N1Nc1cc(OC)c(OC)c(OC)c1` (stereo not given), the composite z-score in test [1] is -0.131; in test [6], 0.133; in test [7] it was 0.0086; in [8], -0.534; in test [9], 0.0777; in test [10], -1.08. Besides, the z-score in [2] was -2.56 (inactive); in [3], 0.443 (inactive); in test [4], 0.819 (inactive); in test [5], -0.212 (inactive).
Regarding `CCCCC(=O)N(CCN1CCOCC1)[C@@H]1CC(C(=O)NCCO)=C[C@H](Oc2c(I)cc(CO)cc2OC)[C@H]1O`, the composite z-score is -0.0408 in test [1]; -0.0538 in test [6]; -0.253 in test [7]; 0.314 in [8]; -0.0203 in [9]; 0.655 in test [10]. Moreover, the z-score in test [2] was 0.0643 (inactive); in test [3], -0.141 (inactive); in [4], 1.4 (inactive); in test [5], -1.19 (inactive).
Take `CCOC(=O)C[C@H]1[C@H](OC(=O)c2ccccc2-c2ccccc2)[C@@H](NC(=O)c2ccc3ccccc3n2)c2cc(OCCCO)ccc2N1C(=O)c1ccccc1`: the composite z-score in [1] is 0.233; in test [6], -0.197; in [7] it was -0.0933; in test [8], -0.0653; in test [9], 0.182; in test [10], 1.37. In addition, the z-score in test [2] was -0.0416 (inactive); in test [3] it was 1.12 (inactive); in [4], 2.57 (inactive); in test [5] it was 0.655 (inactive).
As to `CCOC(=O)C=Cc1ccccc1O`, the composite z-score in [1] turned out to be 0.0265; in test [6], 0.486; in test [7], 0.0051; in [8] it was 0.399; in [9], 0.146; in test [10] it was 0.158. The z-score was -4.76 (inactive) in [2], -0.203 (inactive) in test [3], -0.471 (inactive) in [4] and -0.586 (inactive) in test [5].
For the molecule `COCCOC(=O)N1C(=O)[C@@]2(c3cc(C#CCNC(N)=O)ccc31)[C@H](c1ccc(OCCO)cc1)N1[C@H](c3ccccc3)[C@H](c3ccccc3)OC(=O)[C@H]1[C@@H]2C(=O)NC[C@H](O)c1ccccc1`, the composite z-score was 0.423 in [1]; 0.904 in [6]; 0.111 in [7]; 0.367 in test [8]; 0.792 in test [9]; 1.27 in test [10]. In addition, the z-score was -0.441 (inactive) in test [2], -0.498 (inactive) in [3], -1.56 (inactive) in test [4] and -0.567 (inactive) in test [5].
